Laboratory results taken from PubChem BioAssay (Tox21).
Activity calls are given as the source filed them. Calls come from the whole dose curve; as a rule, active = well fitted activation curve with a large enough effect in the repeat runs; inconclusive = weak or mixed curves; inactive = flat fitted curve, though single readings scatter.

target: KiSS-1 receptor (Homo sapiens) (UniProt Q969F8); experiment: Human kisspeptin (KISS1R) small molecule agonists, calcium flux assay in KISS1R-HEK293 cells (AID 1920064); settings: KISS1R-HEK293, calcium flux fluorescence, agonist; series mostly up to 76.8 µM; activation: at the top concentration
Sequence (Q969F8 whole entry, looked up): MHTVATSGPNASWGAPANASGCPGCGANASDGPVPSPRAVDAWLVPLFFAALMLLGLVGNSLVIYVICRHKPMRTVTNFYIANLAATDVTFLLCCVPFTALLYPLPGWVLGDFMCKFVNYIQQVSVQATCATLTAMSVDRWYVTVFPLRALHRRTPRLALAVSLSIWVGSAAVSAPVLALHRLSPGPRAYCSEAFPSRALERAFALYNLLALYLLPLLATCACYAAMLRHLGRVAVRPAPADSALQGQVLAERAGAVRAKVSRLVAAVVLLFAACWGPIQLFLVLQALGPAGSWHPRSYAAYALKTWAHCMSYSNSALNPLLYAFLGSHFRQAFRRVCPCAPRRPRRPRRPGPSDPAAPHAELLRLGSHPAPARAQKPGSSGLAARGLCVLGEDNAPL
Description: National Center for Advancing Translational Sciences [NCATS]
Division of Preclinical Innovation [DPI]
U.S. Environmental Protection Agency [EPA]
National Institutes of Environmental Health Sciences [NIEHS]
National Toxicology Program [NTP]
U.S. Food and Drug Administration [FDA]
Kisspeptin and its receptor KISS1R play key roles in mammalian reproduction due to their involvement in the onset of puberty and control of the hypothalamic-pituitary-gonadal axis such as regulates GnRH release from the hypothalamus. The kisspeptin/KISS1R system also plays a direct role in peripheral organs (including the ovary, testis, uterus, and placenta) and is implicated in reproductive diseases such as miscarriage and polycystic ovary syndrome (PCOS). Abnormal KISS1R activity is associated with abnormal puberty, infertility, endometriosis, and hormone-dependent tumors. The KISS1 receptor (KISS1R, also called GPR54), a G-protein-coupled receptor (GPCR), acts (through phospholipase C) to increase intracellular inositol trisphosphate and then release intracellular calcium stores. Cell-based KISS1R-HEK293 assay is using HEK293 cells that have been genetically engineered to express the human KISS1R, which activity can be measured by calcium signaling. A compound/drug can activate (agonist) KISS1R that can be monitored by levels of intracellular calcium.
KISS1R-HEK293 cells developed by Codex Corp contain human KISS1R gene, which was stably integrated into HEK 293 cells. The compound activation can be detected by fluorescence intensity via calcium flux assay. This cell line has been used to screen the Tox21 10K compound library to identify agonists of KISS1R.
KISS1R-Hek293 cells were dispensed at 1500 cells/4uL/well in 1536-well black wall/clear bottom plates using a multidrop dispenser. After the assay plates were incubated at a 37 C/5% CO2 incubator for 18 hours, 4 microL of Calcium Dye Solution was added to each well. The plates were incubated at 37 C for 1 hour. And then 23 nL of compounds dissolved in DMSO, positive controls, or DMSO only was transferred to the assay plate by a pin tool station. The fluorescence intensity in the plates was measured using FDSS 7000EX kinetic plate reader with a filter set of Ex/Em=480/540 for 3 min at 1 sec intervals. Each test compound was measured at 15 concentrations and in triplicates.
% is set by controls: 0 for no effect and ±100 for the full control effect.

Row | Compound | activation
1 | CCOC(=O)C(C)O (stereo not given) | 2.17% (inactive)
2 | COC(=O)CCCCCCCCC(=O)OC | 0.0196% (inactive)
3 | CN1CCN(C(c2ccccc2)c2ccccc2)CC1 | -0.209% [at 35.3 µM] (inactive)
4 | O=P(O)(O)OCC(O)CO (stereo not given) | -0.232% [at 35.3 µM] (inactive)
5 | CC(=O)OC1CCC(C(C)(C)C)CC1 (stereo not given) | -2.99% (inactive)
6 | CCOC(=O)Oc1ccc(CCNC(=O)[C@H](CCSC)NC(C)=O)cc1OC(=O)OCC | 2.47% [at 35.3 µM] (inactive)
7 | CN(C)C(=O)C1(N2CCCCC2)CCN(CC[C@@]2(c3ccc(Cl)c(Cl)c3)CN(C(=O)c3ccccc3)CCO2)CC1 | 3.61% (inactive)
8 | CCOC(=O)C1=C(C)NC(C)=C(C(=O)OC)C1c1cccc(Cl)c1Cl (stereo not given) | 0.0272% [at 35.3 µM] (inactive)
9 | c1ccc(CNc2ncnc3nc[nH]c23)cc1 | 2.2% (inactive)
10 | CCOC(=O)C(O)c1ccccc1 (stereo not given) | 1.92% [at 35.3 µM] (inactive)
11 | CC(=O)OC1CCCCC1C(C)(C)C (stereo not given) | -0.246% (inactive)
12 | CCCCCCCCCCCCCCCCOP(=O)([O-])OCC[N+](C)(C)C | 16.2% [at 35.3 µM] (inactive)
13 | N#Cc1ccc(C(=O)O)cc1 | -1.61% (inactive)
14 | CCC1(C)NC(=O)NC1=O (stereo not given) | -1.93% (inactive)
15 | COc1c(N2C[C@@H]3CCCN[C@@H]3C2)c(F)cc2c(=O)c(C(=O)O)cn(C3CC3)c12 | -0.662% [at 35.3 µM] (inactive)
16 | Cc1ccccc1C#N | 0.64% (inactive)
17 | C=C(C)C(=O)OCCN(CC)CC | -1.96% (inactive)
18 | CCOC(=O)C1CC(=O)C(=C(O)C2CC2)C(=O)C1 (stereo not given) | 1.84% (inactive)
19 | COC(=O)C1CC(=O)C(C(=O)OC)CC1=O (stereo not given) | 0.0459% [at 6.97 µM] (inactive)
20 | Cc1cc(=O)[nH]c(=O)[nH]1 | 2.59% (inactive)

Row | Compound | activation
21 | CC(C)(C)C(=O)/C=C/c1ccc(Cl)cc1 | 1.02% (inactive)
22 | CC(C)(O)CCC(C)(C)O | 1.57% (inactive)
23 | CC(C)Cc1ccc(C(C)C(=O)OCc2ccccn2)cc1 (stereo not given) | 3.35% [at 35.3 µM] (inactive)
24 | CC1=C(/C=C/C(C)=C\C=C\C(C)=C\C(=O)O)C(C)(C)CCC1 | 0.366% (inactive)
25 | Cc1ccsc1/C=C/C1=NCCCN1C | 2.16% [at 35.3 µM] (inactive)
26 | CCc1cc(Cc2cc(CC)cc(C(C)(C)C)c2O)c(O)c(C(C)(C)C)c1 | 4.19% (inactive)
27 | Nc1nnc(-c2cccc(Cl)c2Cl)c(N)n1 | -1.23% [at 35.3 µM] (inactive)
28 | CC12CCCC=C1C(=O)OC2=O (stereo not given) | -1.66% (inactive)
29 | COc1cc2nc(Cl)nc(N)c2cc1OC | -1.22% [at 35.3 µM] (inactive)
30 | O=C1CCCCCCCCCCOCCCCO1 | -1.37% (inactive)
31 | COC(=O)CCCC(=O)O | 0.564% (inactive)
32 | CC(C)(O)c1ccccc1 | 0.515% (inactive)
33 | CCC(=O)C(=O)CC | -0.844% (inactive)
34 | O=C1N(c2ccccc2)c2ccccc2C1(Cc1ccncc1)Cc1ccncc1 | 2.09% [at 35.3 µM] (inactive)
35 | C=CC/C=C/C | -2.31% (inactive)
36 | O=C(O)CCNC(=O)c1ccccc1 | -0.283% [at 35.3 µM] (inactive)
37 | CCN(CC)CCOc1ccc(C(O)(Cc2ccc(Cl)cc2)c2ccc(C)cc2)cc1 (stereo not given) | 15.7% [at 35.3 µM] (inactive)
38 | Cc1cc(-c2ccccc2)nnc1NCCN1CCOCC1 | -0.592% [at 35.3 µM] (inactive)
39 | CCN1CCCC1CNC(=O)c1cc(S(N)(=O)=O)ccc1OC (stereo not given) | 0.94% (inactive)
40 | C=C1CC[C@H]2O[C@]2(C)CC[C@@H]2[C@@H]1CC2(C)C | 1.76% (inactive)
